Screening results: PubChem, National Center for Advancing Translational Sciences (NCATS)
A selection: hits, their analogues and other compounds. The true share with any hit is near 18%.
TDP1 cell CPT: DT40-hTDP1 cell growth loss with CPT | chicken DT40 Tdp1-/-;hTDP1 cells + 20 nM CPT, ATP luminescence, 48 h | 12% of 420,000 active | Potency, µM (doses to about 46.2 µM), hits mostly inhibitors | AID 686979; further: nearly all actives have a fitted effect of over 55% in size
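Chicken DT40 Tdp1-/- cells complemented with human TDP1, 400 cells/well, exposed to compounds plus 20 nM camptothecin for at least 48 h at 37 C; viability read as ATP content by CellTiter-Glo luminescence.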
VP16 counter: Gal4-VP16 reporter inhibition counter-screen; Drosophila S2 Gal4-VP16 UAS-luciferase, luminescence, 20 h; Potency, µM (top dose mostly 53.6 µM), hits mostly inhibitors; 3.5% of 310,000 active; AID 2546;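 further: Gal4-VP16 expression switched on by copper sulfate through the metallothionein promoter; nearly all actives have a fitted effect of over 50% in size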
RORgamma inh: ROR gamma (mouse) transcription inhibition; P51450; Drosophila S2 Gal4-RORgamma UAS-luciferase reporter, 20 h; Potency, µM (series often up to 53.6 µM), usual class: inhibitors; 5.4% of 310,000 active; AID 2551; further: nearly all actives have a fitted effect of over 60% in size
Target sequence (P51450 whole entry, looked up, the tested form may be a part): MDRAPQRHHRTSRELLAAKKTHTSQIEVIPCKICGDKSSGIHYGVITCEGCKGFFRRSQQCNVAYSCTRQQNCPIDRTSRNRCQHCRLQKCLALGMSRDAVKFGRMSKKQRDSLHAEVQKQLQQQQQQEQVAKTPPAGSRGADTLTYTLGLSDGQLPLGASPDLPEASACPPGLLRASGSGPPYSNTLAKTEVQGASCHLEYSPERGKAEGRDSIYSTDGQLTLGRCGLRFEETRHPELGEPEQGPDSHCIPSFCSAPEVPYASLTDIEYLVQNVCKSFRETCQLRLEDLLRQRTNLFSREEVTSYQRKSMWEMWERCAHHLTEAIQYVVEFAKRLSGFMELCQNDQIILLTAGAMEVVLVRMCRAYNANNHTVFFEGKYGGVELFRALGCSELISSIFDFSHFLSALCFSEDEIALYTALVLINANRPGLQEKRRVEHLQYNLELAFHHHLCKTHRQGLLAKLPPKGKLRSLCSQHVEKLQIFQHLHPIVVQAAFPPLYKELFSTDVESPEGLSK
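Drosophila Schneider cells stably carrying a metallothionein-driven Gal4 DBD–ROR gamma fusion and a UAS-Photinus luciferase reporter were exposed to compound for 1 hr, then induced with copper sulfate (700 uM final) for 20 hr at ambient temperature before luminescence reading.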
TDP1 cell noCPT: qHTS for Inhibitors of human tyrosyl-DNA phosphodiesterase 1 (TDP1): qHTS in cells in absence of CPT. Potency, µM (top dose mostly 46.2 µM), usual class: inhibitors. 15% of 420,000 active. AID 686978, 2013. DT40 Tdp1-/- hTDP1 cells, no CPT, ATP luminescence, 48 h; further: nearly all actives have a fitted effect of over 55% in size
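Camptothecin absent (DMSO only). Human TDP1-complemented DT40 knockout cells, 400 cells/well, 37 °C for minimum 48 hr; ATP measured via CellTiter-Glo, 30 min dark incubation, luminescence.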
IL1B secr inh: blocks inflammasome-driven IL-1 beta release. THP-1 LPS/ATP IL-1B secretion, AlphaLISA, 16 h; stronger effect = lower value. activity change, % at 57.5 µM. 4.7% of 360,000 active. AID 743279; in the data active means activity change below about -50%; inconclusive means mostly about -30% to -49%
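Secreted IL-1B measured by AlphaLISA bead assay after 16 h compound exposure of THP-1 cells; compounds (final up to 57.5 uM) added 1 h before LPS (250 ng/mL) and ATP (1.25 mM) stimulation; lower signal means less secretion.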
LDHA block: blocks human lactate dehydrogenase A | purified LDHA, NADH/diaphorase-resazurin fluorescence; stronger effect = lower value | activity change, % (values are at about 110 or 230 µM) | P00338 | 0.15% of 480,000 active; in the data active means activity change below about -30%; inconclusive means mostly about -25% to -30%
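Resorufin fluorescence (ex540/em590), read at 0 and 20 min after diaphorase/resazurin addition, reports the NADH left after a 5 min room-temperature reaction of 2 nM human LDH5 with 0.06 mM NADH and 0.2 mM pyruvate.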
A number is an active result; [ ] = dose if it differs, or a comment. Unless noted, the call rests on the fitted dose curve; in most records, active means well fitted curve in the direction sought with a large enough effect; inconclusive means small, poorly fitted or top-dose-only effect, or another doubt; inactive means no such curve, though single readings can be large; an effect the other way counts as inactive or inconclusive.

Results for O=C(COc1ccccc1)N/N=C/c1ccc2c(c1)OCO2 ?
TDP1 cell CPT: inactive; VP16 counter: inactive; RORgamma inh: inactive; TDP1 cell noCPT: inactive; IL1B secr inh: inactive; LDHA block: inactive

Results for Cc1ccc(C(=O)c2coc3ccc(O)c(Cl)c23)cc1 ?
TDP1 cell CPT: inactive; VP16 counter: inactive; RORgamma inh: inactive; TDP1 cell noCPT: inconclusive; IL1B secr inh: inactive; LDHA block: inactive

How did C/C(=C/C(=O)C(F)(F)F)N1CCN(Cc2ccccc2)CC1 do in these assays?
LDHA block: inactive

Results for O=C1NC2(CCCCCC2)C(=O)N1Cc1ccc(Cl)cc1Cl ?
TDP1 cell CPT: inactive; VP16 counter: inactive; RORgamma inh: inactive; TDP1 cell noCPT: inconclusive; IL1B secr inh: -62.7; LDHA block: inactive

Results for O=[N+]([O-])c1nn(-c2ccccc2)n(O)c1=NCCc1ccccc1 ?
TDP1 cell CPT: 6.5µM; VP16 counter: inactive; RORgamma inh: inactive; TDP1 cell noCPT: 15µM; IL1B secr inh: inactive; LDHA block: inactive

How did Cc1onc(-c2c(F)cccc2Cl)c1C(=O)Nc1cc(S(=O)(=O)N2CCCCC2)ccc1O do in these assays?
TDP1 cell CPT: 16µM; TDP1 cell noCPT: 16µM; IL1B secr inh: inactive; LDHA block: inactive

Results for CC12CCC(=O)C=C1CCC1C2C(O)CC2(C)C(c3csc(N)n3)CCC12 (configuration not stated) ?
TDP1 cell CPT: 3.7µM; TDP1 cell noCPT: 3.3µM; IL1B secr inh: inactive; LDHA block: inactive

What do the screens show for `CCN(C(=O)COC(=O)/C(=C/c1ccccc1)n1nnnc1C)C1CCCCC1`?
TDP1 cell CPT: inconclusive; TDP1 cell noCPT: 23.1µM; IL1B secr inh: -96.6; LDHA block: inactive

How did CCOC(=O)COc1cccc2c(=O)n(CC(=O)NCc3ccccc3)ccc12 do in these assays?
TDP1 cell CPT: 1.03µM; VP16 counter: inactive; RORgamma inh: inactive; TDP1 cell noCPT: 0.651µM; IL1B secr inh: inactive; LDHA block: inactive

Results for Cc1cc(C)cc(C(=O)NCC(=O)N2CCN(c3cccc(Cl)c3)CC2)c1 ?
TDP1 cell CPT: inconclusive; VP16 counter: inactive; RORgamma inh: inactive; TDP1 cell noCPT: inconclusive; IL1B secr inh: -70; LDHA block: inactive

How did Cn1c(=O)n(C)c2cc(Sc3ccccc3Cl)c(NC(=O)C(C)(C)C)cc21 do in these assays?
LDHA block: inactive

What do the screens show for `CC1CCN(CCCCOc2ccc([N+](=O)[O-])cc2)CC1`?
TDP1 cell CPT: inactive; VP16 counter: inactive; RORgamma inh: inactive; TDP1 cell noCPT: inactive; IL1B secr inh: inactive; LDHA block: inactive

What do the screens show for `Cc1cc(C(=O)Nc2cccc(-c3nc(CNC(=O)c4ccccc4C(F)(F)F)c(C)o3)c2)c(C)o1`?
TDP1 cell CPT: inconclusive; TDP1 cell noCPT: 20.6µM

How did CCOC(=O)c1c(-c2ccccc2)nc2ccccc2c1-c1ccccc1 do in these assays?
LDHA block: inactive

How did CN1CCCC(C(=O)C(C#N)c2ccccc2)C1 (configuration not stated) do in these assays?
TDP1 cell CPT: inactive; VP16 counter: inactive; RORgamma inh: inactive; TDP1 cell noCPT: inactive; IL1B secr inh: inactive; LDHA block: inactive

Results for O=C1c2ccccc2-c2nnc(-c3ccc(F)cc3)cc21 ?
TDP1 cell CPT: inconclusive; VP16 counter: inactive; RORgamma inh: inactive; TDP1 cell noCPT: 9.2µM; IL1B secr inh: inactive; LDHA block: inactive

Results for CCOc1ccc2oc(=O)cc(CN3CCN(C(=O)c4cccc(Cl)c4)CC3)c2c1 ?
TDP1 cell CPT: inactive; TDP1 cell noCPT: inconclusive; LDHA block: inactive

Results for COc1ccc2nc(NNC(=O)COc3ccccc3)sc2c1 ?
TDP1 cell CPT: inactive; VP16 counter: inactive; RORgamma inh: 7.1µM; TDP1 cell noCPT: inactive; IL1B secr inh: inactive; LDHA block: inactive

Results for COc1ccc(C2CC(c3ccc4ccccc4c3OC(C)=O)=NN2C(C)=O)cc1 (configuration not stated) ?
TDP1 cell CPT: 10.3µM; VP16 counter: inactive; RORgamma inh: inactive; TDP1 cell noCPT: 9.2µM; IL1B secr inh: inactive; LDHA block: inactive

How did Cc1ccc(-n2c(C)cc(C(=O)CN3CCOCC3)c2C)cc1C do in these assays?
TDP1 cell CPT: 21µM; VP16 counter: inactive; RORgamma inh: inconclusive; TDP1 cell noCPT: inconclusive; IL1B secr inh: inactive; LDHA block: inactive

What do the screens show for `CN(CC(=O)NC(C)(C)C)Cc1coc(-c2ccc(Cl)cc2)n1`?
LDHA block: inactive

What do the screens show for `C/C(=N\OCc1nc2ccccc2c(=O)n1/N=C/c1cc([N+](=O)[O-])ccc1O)c1ccccc1`?
TDP1 cell CPT: inactive; VP16 counter: inconclusive; RORgamma inh: 10µM; TDP1 cell noCPT: inconclusive; IL1B secr inh: inactive; LDHA block: inactive

How did Fc1ccc(CNC(=S)Nc2ccc(Br)cc2)cc1 do in these assays?
LDHA block: inactive

Results for CCOc1ccc(C(=O)NC(=S)Nc2ccc(N3CCCCC3)cc2)cc1[N+](=O)[O-] ?
TDP1 cell CPT: 11.6µM; VP16 counter: 3.98µM; RORgamma inh: 3.16µM; TDP1 cell noCPT: inconclusive; IL1B secr inh: inactive; LDHA block: inactive

Results for CC1=C(C(=O)N2CCOCC2)CC(CC(=O)NCCCCc2ccccc2)C(=O)N1Cc1ccc(C(C)(C)C)cc1 (configuration not stated) ?
TDP1 cell CPT: 23µM; TDP1 cell noCPT: 16µM; IL1B secr inh: inactive; LDHA block: inactive

What do the screens show for `CC(C)(C)C(=O)Cc1[nH]c2cc(Cl)ccc2c1C(C)(C)C`?
LDHA block: inactive

How did COC(=O)c1cnc(NC(=O)Cc2ccc(-c3ccccc3)cc2)s1 do in these assays?
LDHA block: inactive

How did CCc1ccccc1NC(=O)Cn1c(=O)n(Cc2ccc(OC)cc2)c(=O)c2oc3ccccc3c21 do in these assays?
TDP1 cell CPT: 9.2µM; TDP1 cell noCPT: inconclusive; LDHA block: inactive

How did O=C(c1ccc(-n2ccnc2)cc1)N1CCCC(CO)(Cc2cccc(Cl)c2)C1 (configuration not stated) do in these assays?
TDP1 cell CPT: 4.61µM; VP16 counter: inactive; RORgamma inh: inconclusive; TDP1 cell noCPT: inconclusive; IL1B secr inh: inactive; LDHA block: inactive

How did CCN1CCc2nc3sc(C(=O)c4ccc(F)cc4)c(N)c3cc2C1 do in these assays?
TDP1 cell CPT: inconclusive; TDP1 cell noCPT: 23.1µM; LDHA block: inactive

How did FC(F)(F)c1cccc(NC(=S)NCCc2ccncc2)c1 do in these assays?
LDHA block: inactive

How did COc1ccc(NC(=O)C#Cc2ccccc2)cc1OC do in these assays?
TDP1 cell CPT: 6.5µM; VP16 counter: inactive; RORgamma inh: inactive; TDP1 cell noCPT: inconclusive; IL1B secr inh: -71; LDHA block: inactive
